Consider 98 compounds from PubChem BioAssay AID504329 (Southern Research Specialized Biocontainment Screening …, 2011).

Out of some 340,000 compounds screened, about 1,000 (0.29%) were called active. Not all results are given here. Measured potencies and affinities stand elsewhere. A number with no mark means an inactive call. Rule as the data show it: inconclusive = inhibition above about 27% without an active follow-up result; inactive = below that.

This test in a line: NS1A inhibition, H1N1 influenza, cell based functional assay (AID 504329). To be noted: percent inhibition, at 12.5 µM, hits give high values.
With `COc1ccccc1-c1cc(C(=O)NC(C)c2ccccc2)no1` (stereo not drawn), the inhibition – broadly, the change of the read-out against control, counted positive when it falls – was 10.7%.

Consider `O=C(Cc1c(F)cccc1Cl)Nc1ccccn1`, for which the inhibition is -10.5%.

As to `Cc1n[nH]c(C)c1Cc1c(F)cccc1Cl`, the inhibition was -22.1%.

Turning to `Nc1nc(N)c(Cc2ccc(Cl)cc2Cl)c(N)n1`, the inhibition was -5.28%.

Turning to `Clc1ccc(COc2ccccn2)c(Cl)c1`, the inhibition was 18.9%.

As to `Cc1nc(N)c(Cc2ccccc2F)c(N)n1`, the inhibition is -3.84%.

In the case of `CNc1cc(C(F)(F)F)nc(-c2ccccn2)n1`, the inhibition was -7.32%.

Consider `N#C/C(=C/c1ccc(-c2ccc(C(=O)O)c(Cl)c2)o1)C(=O)NCC1CCCO1` (stereo not drawn), for which the inhibition is 9.84%.

Regarding `CN(CC(=O)Nc1ccncc1)S(=O)(=O)c1ccc(Cl)cc1`, the inhibition is 4.38%.

With `CC(C)S(=O)(=O)c1cnc(N2CCOCC2)nc1N`, the inhibition is -0.07%.

In the case of `Cc1cc(C(=O)CSc2nnc(N)s2)c(C)n1Cc1cccs1`, the inhibition is -7.01%.

`CCS(=O)(=O)N(CC(=O)Nc1cccc2ccccc12)c1ccc(OC)cc1`: the inhibition is -2%.

As for `CC(=O)Nc1ccc(NC(=O)C(NS(=O)(=O)c2cccc3nsnc23)C(C)C)cc1` (stereo not drawn), the inhibition is 4.6%.

With `c1ccc(-c2cn(C[C@H]3CC[C@@H]([C@@H]4CC[C@H](Cn5cc(-c6ccccc6)nn5)O4)O3)nn2)cc1`, the inhibition is 1.07%.

As to `Cc1ccc(-c2cn(C[C@H]3CC[C@@H]([C@@H]4CC[C@H](Cn5cc(-c6ccc(C)cc6)nn5)O4)O3)nn2)cc1`, the inhibition was 1.46%.

For the compound `c1cncc(-c2cn(C[C@H]3CC[C@H](Cn4cc(-c5cccnc5)nn4)O3)nn2)c1`, the inhibition is -19.1%.

Consider `c1cncc(-c2cn(C[C@H]3CC[C@@H]([C@@H]4CC[C@H](Cn5cc(-c6cccnc6)nn5)O4)O3)nn2)c1`, for which the inhibition is -3.65%.

Consider `COc1ccc(-c2cc(C#N)nc(NN)n2)cc1`, for which the inhibition is 4.09%.

As to `N/C(CSc1ccccn1)=N\OCc1c(Cl)cccc1Cl`, the inhibition was -0.92%.

Regarding `Cc1ccc(CNC(=O)CSc2ccc(-c3ccco3)nn2)cc1`, the inhibition was 0.95%.

Turning to `CCC(=O)Nc1cc(-c2nn(CC(=O)N3CCCCC3)c(=O)c3ccccc23)ccc1N1CCOCC1`, the inhibition was -7.33%.

With `C=CC[C@H]1C=C[C@@H](C(C(=O)OC)C(=O)OC)CN1C(C)=O`, the inhibition was -4.78%.

Regarding `COCCOC(=O)c1c(NC(=O)COC(=O)Cc2cccc(OC)c2)sc(C(N)=O)c1C`, the inhibition was 6.16%.

As to `C/C(=N/NC(=O)c1cc2ccccc2cc1O)c1ccco1`, the inhibition is -9.07%.

`C/C(=N\NC(=O)c1cc2ccccc2cc1O)c1cccs1`: the inhibition was -6%.

In the case of `O=C(N/N=C/c1ccccn1)c1cc(Br)ccc1O`, the inhibition was -2.68%.

`C/C(=N\NC(=O)c1cc(Br)ccc1O)c1cccs1`: the inhibition is 0.04%.

Regarding `CN1CCc2cc3c(c4c2C1CC41CCC(=NO)CC1)OCO3` (stereo not drawn), the inhibition was 4.88%.

On to `C=CCOC(=O)C1=C[C@H](C2CC2)[C@@H](CCCO)[C@H](OCC)O1`, for which the inhibition was -9.11%.

For `CC(C)/C=C/C(=O)N1CCCC(N2CCN(c3ccccc3F)CC2)C1` (stereo not drawn), the inhibition was -4.31%.

Take `COc1ccc(OC)c(NC(=O)CSc2nn3c(=O)c(C)nnc3s2)c1`: the inhibition was 12.7%.

Turning to `Cc1ccccc1CSc1nn2c(=O)c(C)nnc2s1`, the inhibition is -4.51%.

For the compound `Cc1nnc2sc(SCc3ccccc3Cl)nn2c1=O`, the inhibition was -4.7%.

For `COc1ccccc1NC(=O)CSc1nnc(C)s1`, the inhibition is 4.51%.

Turning to `O=C(/C=N/O)NCc1ccncc1`, the inhibition is -2.91%.

For `O=C(CC(NS(=O)(=O)c1ccc(Cl)cc1)c1ccco1)NCc1ccco1` (stereo not drawn), the inhibition is -0.25%.

Turning to `Cc1ccccc1NC(=S)N(Cc1cccnc1)Cc1ccco1`, the inhibition was 17%.

Consider `Cc1cc(C(=O)NCCCOC(C)C)c2ccccc2n1`, for which the inhibition is 5.34%.

For `COc1ccc(-c2csc(NC(=O)CCCc3nc4ccccc4c(=O)[nH]3)n2)cc1OC`, the inhibition was 0.34%.

On to `N#Cc1ccc(CSc2nnc3[nH]c(=O)cc(N)n23)cc1`, for which the inhibition is -7.19%.

`O=C(COc1ncnc2ccccc12)NC1CCCCC1`: the inhibition was 9.63%.

Consider `COc1ccc(CC(=O)NC(C)c2nnc(SCC(=O)Nc3cc(C)ccc3OC)n2C)cc1` (stereo not drawn), for which the inhibition was -9.49%.

In the case of `C(=N\Nc1nc2ccccc2[nH]1)/c1ccccn1`, the inhibition is 17.1%.

On to `Cc1cccc(/C=N/Nc2nncc3ccccc23)c1`, for which the inhibition is 3.05%.

`O=c1cnnc(N/N=C/c2ccccn2)[nH]1`: the inhibition is 20.5%.

`Cc1csc(N/N=C/c2ccccn2)n1`: the inhibition was 7.11%.

As for `O=C(N/N=C/c1ccccn1)c1ccc(N/N=C/c2ccccn2)cc1`, the inhibition is 1.09%.

For the compound `C(=N\Nc1nncc2ccccc12)/c1ccccc1`, the inhibition was -20.6%.

`C=CCn1c(SCC(=O)NCc2ccc3c(c2)OCO3)nnc1C1COc2ccccc2O1` (stereo not drawn): the inhibition is -2.53%.

Turning to `CCC(C)[C@H](NC(=O)N1CCn2c1nc1ccccc12)C(=O)NCCc1ccccc1` (stereo partly drawn), the inhibition is 4.3%.

`COc1cccc(-c2ccc(NC(=O)C3CCCN(CCCn4nc(C)cc4C)C3)cc2)c1` (stereo not drawn): the inhibition is 3.69%.

As for `N#Cc1c(C(F)(F)F)cc(-c2ccccc2)n(N)c1=O`, the inhibition was -8.39%.

With `O=C(Nc1ccon1)c1ccc(Cl)c(S(=O)(=O)N2CCCCC2)c1`, the inhibition was -6.8%.

In the case of `CCc1n[nH]c(=S)n1/N=C/c1ccccn1`, the inhibition was -4.28%.

On to `S=c1[nH]nc(C2CCCCC2)n1/N=C/c1ccccn1`, for which the inhibition is -8.07%.

Consider `Cc1ccc(CNC(=O)CSc2ccc(-c3ccccn3)nn2)cc1`, for which the inhibition is 14.6%.

Turning to `COc1cccc(CNC(=O)CSc2ccc(-c3cccs3)nn2)c1`, the inhibition is 5.92%.

Consider `O=C(CSc1ccc(-c2ccccn2)nn1)NCc1ccccc1`, for which the inhibition is 1.11%.

`COc1cccc(CNC(=O)CSc2ccc(-c3ccco3)nn2)c1`: the inhibition is -0.85%.

Turning to `O=C(O)C1CCCCC1C(=O)Nc1ccc(S(=O)(=O)N2CCCCC2)cc1` (stereo not drawn), the inhibition was 4.7%.

As for `CCCC(C)C1(CC)C(=O)NC(=O)N=C1N` (stereo not drawn), the inhibition was -9.22%.

Consider `O=C(NCc1cccnc1)c1ccccc1NS(=O)(=O)c1ccccc1`, for which the inhibition was -3.37%.

On to `CCOC(=O)C1CCCN(c2c(N3CCN(c4ccccn4)CC3)c(=O)c2=O)C1` (stereo not drawn), for which the inhibition was 6.61%.

Regarding `CCCCCOc1ccc(C(=O)NCCC(=O)NCCCC(=O)OCC)cc1`, the inhibition was -5.18%.

Take `CC1(C)CC(=O)C2=C(C1)Nc1ccccc1NC2c1ccc(F)c(F)c1` (stereo not drawn): the inhibition is -6.87%.

`Cc1[nH][nH]c(=O)c1C(c1c(C)[nH][nH]c1=O)c1cn(Cc2ccc(Cl)c(Cl)c2)c2ccccc12`: the inhibition is 17.4%.

`O=C(O)Cc1cn(Cc2ccc(F)cc2)c2ccccc12`: the inhibition was 5.18%.

For the compound `COc1ccc(CNc2nc3ccccc3n2CCN2CCCCC2)cc1`, the inhibition was 8.37%.

In the case of `CCN(CC)c1ccc(CNc2nc3ccccc3n2CCN2CCOCC2)cc1`, the inhibition is 5.53%.

For `CC(C)C[C@@H](CNCC(=O)[C@H](CC(C)C)NC(=O)c1[nH]cnc1C(=O)N[C@H](CN)CC(C)C)NC(=O)c1nc[nH]c1C(=O)N[C@@H](Cc1ccccc1)C(=O)O`, the inhibition was -21.2%.

Regarding `COC(=O)c1scc(C)c1NC(=O)c1ccccc1F`, the inhibition is -2.27%.

For the compound `COc1cccc(OC)c1C(=O)Nc1nnc(-c2ccc(F)cc2)s1`, the inhibition was -7.27%.

In the case of `CCN(CC)c1ccc(/C=N/N(c2ccccc2)c2ccccc2)c(O)c1`, the inhibition is -0.39%.

For the compound `CCN(CC)c1ccc2nc3ccccc3[n+](CC)c2c1`, the inhibition was 25.1%.

As for `N#Cc1nc(COc2cccc(Cl)c2)oc1N1CCN(c2ccccc2)CC1`, the inhibition is -10.8%.

As to `CC(=O)Nc1c(O)c2ccccc2[nH]c1=O`, the inhibition was -0.37%.

As for `O=C1C(c2c(O)[nH]c3ccccc23)=Nc2ccccc21`, the inhibition is 4.56%.

Turning to `COc1ccc(CCNC(=O)c2ccc(CS(=O)(=O)Cc3cccc(C)c3)o2)cc1OC`, the inhibition is 1.57%.

In the case of `O=C(CN1C(=O)c2ccccc2C1=O)Nc1cccc(Cl)c1`, the inhibition is -5.21%.

Take `Nc1ccc2cn[nH]c2c1`: the inhibition is 0.77%.

For the compound `Nc1ccc2nc(-c3cccc(-c4nc5ccc(N)cc5[nH]4)n3)[nH]c2c1`, the inhibition is 16.6%.

Take `O=C(OCCn1c(=S)sc2ccccc21)c1ccccc1`: the inhibition is -0.85%.

Turning to `O=C(c1ccccc1)c1ccc(C(=O)N2CCOCC2)cc1`, the inhibition was 2.77%.

As to `CC(=O)Nc1ccc(NC(=O)CSc2nnc(-c3cccnc3)o2)cc1`, the inhibition is -1.5%.

Consider `O=C(CSc1nnc(-c2cccnc2)o1)Nc1ccccn1`, for which the inhibition is 19%.

For `CCOC(=O)C1CCCN(c2c(NCCc3ccc(S(N)(=O)=O)cc3)c(=O)c2=O)C1` (stereo not drawn), the inhibition is -1.2%.

On to `Cc1ccc2c(CN(C)Cc3ccc(OC(F)F)cc3)cc(=O)oc2c1C`, for which the inhibition is -13.7%.

`CN(Cc1nccs1)C(=O)C1CCC(=O)N(Cc2ccccc2F)C1` (stereo not drawn): the inhibition was -7.1%.

Regarding `COc1cccc(/C=C2\SC(=S)N(CCCC(=O)N3CCCCC3)C2=O)c1`, the inhibition is 13.4%.

With `COc1cccc(/C=C2\SC(=S)N(CCC(=O)N3CCCCC3)C2=O)c1`, the inhibition was -7.67%.

As to `S=c1[nH]cnc2scc(-c3ccccc3)c12`, the inhibition was 2.25%.

Turning to `S=c1[nH]c(-c2ccccc2)cs1`, the inhibition is -8.02%.

For the compound `CCn1cc(C(=O)NCc2ccc(OC)cc2)c(=O)c2ccc(C)nc21`, the inhibition was -3.98%.

For the compound `O=C(NCCc1ccccc1)C(=O)NCC1CCCN1S(=O)(=O)c1ccccc1` (stereo not drawn), the inhibition is -2.99%.

In the case of `N#C/C(=C/C1=C(N2CCOCC2)C(=C/c2ccc(Cl)cc2)/CC1)C(=O)Nc1ccccc1F`, the inhibition was -12.3%.

As for `CCN(CC)c1ccc(/C=C2\CCC(/C=C(\C#N)C(=O)Nc3ccccc3F)=C2N2CCOCC2)cc1`, the inhibition was -0.77%.

Regarding `CCN(CC)c1ccc(/C=C2\CCC(/C=C(/C#N)C(=O)Nc3ccccc3F)=C2N2CCOCC2)cc1`, the inhibition was -9.82%.

Take `N#C/C(=C\C1=C(N2CCOCC2)C(=C\c2ccc(Cl)cc2)/CC1)C(=O)Nc1ccccc1F`: the inhibition is 8.68%.
